# Laboratory results as given in publication PMC5540273 (PLoS ONE, 2017).
# Test system: RIOK1
# 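Further: kd values determined as follow-up on hits from a single-replicate KINOMEscan panel screen.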
row,Compound,Kd
1,CC(C)c1cc(-c2ccc3c(N)n[nH]c3c2)nc(N)n1 [GSK2250882],580 nM
2,O=C(Nc1n[nH]c2cc(-c3ccsc3)ccc12)C1CC1 [SB-732932],180 nM
3,Nc1cccc(-c2ccc3c(N)n[nH]c3c2)n1 [GSK2192730],390 nM
4,CNc1cc(-c2ccc3c(N)n[nH]c3c2)nc(N)n1 [GSK2224810],1100 nM
